Measurements as given in PubChem BioAssay (NCI).
The panel holds about 83,000 compounds, 20% with a hit somewhere; the sample as a whole holds those more often.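 Testing used 96-well plates and a 48-hour single-concentration exposure. Example: -40 means 40% of the starting cells died.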 Active and inactive are the calls of the source. Rule for the calls: active = growth percent below 10; inactive = the rest.

Key:
Experiment in all cases: NCI-60 one-dose screen, 48 h (100 = growth as untreated, 0 = no growth, -100 = all killed)
Details in all cases: 10 µM
SR leukemia = tested on: SR leukemia
RPMI-8226 leukemia = tested on: RPMI-8226 leukemia
OVCAR-8 ovarian = tested on: OVCAR-8 ovarian
OVCAR-5 ovarian = tested on: OVCAR-5 ovarian
OVCAR-4 ovarian = tested on: OVCAR-4 ovarian
SK-OV-3 ovarian = tested on: SK-OV-3 ovarian
IGROV1 ovarian = tested on: IGROV1 ovarian
OVCAR-3 ovarian = tested on: OVCAR-3 ovarian
HS 578T breast = tested on: HS 578T breast
NCI/ADR-RES ovarian = tested on: NCI/ADR-RES ovarian
T-47D breast = tested on: T-47D breast
MDA-MB-435 melanoma = tested on: MDA-MB-435 melanoma
SW-620 colon = tested on: SW-620 colon
MCF7 breast = tested on: MCF7 breast
HCT-116 colon = tested on: HCT-116 colon
HCC-2998 colon = tested on: HCC-2998 colon
KM12 colon = tested on: KM12 colon
BT-549 breast = tested on: BT-549 breast

Measured: growth

CC(=O)OC1C=CC(OC(C)=O)O1 (stereo unspecified)
inactive: SR leukemia 101% | RPMI-8226 leukemia 92.4% | OVCAR-8 ovarian 94.2% | OVCAR-5 ovarian 101% | OVCAR-4 ovarian 97.5% | SK-OV-3 ovarian 91.8% | IGROV1 ovarian 89.8% | OVCAR-3 ovarian 102% | HS 578T breast 87.4% | NCI/ADR-RES ovarian 99.2% | T-47D breast 88.1% | MDA-MB-435 melanoma 96% | SW-620 colon 82% | MCF7 breast 87.9% | HCT-116 colon 84.3% | HCC-2998 colon 103% | KM12 colon 101%

Cc1cc(Cl)ccc1Nc1nc(C(F)(F)F)ccc1C(=O)N/N=C/c1cccc(O)c1
inactive: RPMI-8226 leukemia 24.1% | OVCAR-8 ovarian 62.6% | OVCAR-5 ovarian 51.1% | OVCAR-4 ovarian 33.8% | SK-OV-3 ovarian 38.8% | IGROV1 ovarian 27.7% | OVCAR-3 ovarian 35.9% | NCI/ADR-RES ovarian 26.6% | T-47D breast 39.8% | MDA-MB-435 melanoma 56% | SW-620 colon 27.8% | MCF7 breast 29.9% | HCT-116 colon 17.6% | HCC-2998 colon 31.9% | KM12 colon 41.8%
active: SR leukemia -13% | HS 578T breast -17.5% | BT-549 breast 9.22%

CCN1CC(CCN2CCOCC2)C(C(c2ccccc2)c2ccccc2)C1=O (stereo unspecified)
inactive: SR leukemia 94% | RPMI-8226 leukemia 113% | OVCAR-8 ovarian 99.9% | OVCAR-5 ovarian 110% | OVCAR-4 ovarian 113% | SK-OV-3 ovarian 115% | IGROV1 ovarian 127% | OVCAR-3 ovarian 112% | HS 578T breast 104% | NCI/ADR-RES ovarian 98.8% | T-47D breast 99.6% | BT-549 breast 109% | MDA-MB-435 melanoma 99.3% | SW-620 colon 106% | MCF7 breast 97.9% | HCT-116 colon 114% | HCC-2998 colon 105% | KM12 colon 117%

CN(C)CCCOc1ccc(OCCCN(C)C)c2c1C(=O)c1ccccc1C2=O
inactive: SK-OV-3 ovarian 13.8% | HS 578T breast 23% | NCI/ADR-RES ovarian 96.1% | HCC-2998 colon 16.7%
active: SR leukemia 2.73% | RPMI-8226 leukemia -20.6% | OVCAR-8 ovarian 7.14% | OVCAR-5 ovarian 8.93% | OVCAR-4 ovarian 2.16% | IGROV1 ovarian 3.65% | OVCAR-3 ovarian 3.4% | T-47D breast -5.61% | MDA-MB-435 melanoma 3.12% | SW-620 colon 3.12% | MCF7 breast 8.41% | HCT-116 colon 8.36% | KM12 colon 6.87%

O=C1c2ccccc2C(=O)c2c1ccc(C(Br)Br)c2[N+](=O)[O-]
active: SR leukemia -32% | RPMI-8226 leukemia -7.34% | OVCAR-4 ovarian -23.9% | IGROV1 ovarian -55% | OVCAR-3 ovarian -84% | T-47D breast -36.2% | SW-620 colon -23.6% | MCF7 breast -40% | HCT-116 colon -63.9%
inactive: OVCAR-8 ovarian 43.1% | OVCAR-5 ovarian 49.7% | SK-OV-3 ovarian 88.1% | HS 578T breast 103% | NCI/ADR-RES ovarian 50.3% | MDA-MB-435 melanoma 81.5% | HCC-2998 colon 82% | KM12 colon 49.9%

N#CCc1csc(Cc2ccccc2)n1
inactive: SR leukemia 98.6% | RPMI-8226 leukemia 99% | OVCAR-8 ovarian 106% | OVCAR-5 ovarian 110% | OVCAR-4 ovarian 121% | SK-OV-3 ovarian 104% | IGROV1 ovarian 108% | OVCAR-3 ovarian 106% | HS 578T breast 99.1% | NCI/ADR-RES ovarian 97.3% | T-47D breast 103% | MDA-MB-435 melanoma 111% | SW-620 colon 103% | MCF7 breast 90.1% | HCT-116 colon 106% | HCC-2998 colon 104% | KM12 colon 101%

CC1=NN(C(=O)c2nn(-c3ccc(Cl)cc3)cc2O)C(=O)C1
inactive: RPMI-8226 leukemia 13.7% | OVCAR-8 ovarian 29.4% | OVCAR-5 ovarian 63.5% | OVCAR-4 ovarian 29.9% | SK-OV-3 ovarian 34% | IGROV1 ovarian 34.8% | HS 578T breast 31.8% | NCI/ADR-RES ovarian 31.6% | T-47D breast 48.5% | MDA-MB-435 melanoma 59.8% | SW-620 colon 46.3% | MCF7 breast 52.4% | HCT-116 colon 28.5% | HCC-2998 colon 54.1% | KM12 colon 49%
active: SR leukemia -39.3% | OVCAR-3 ovarian -6.37%

O=C(O)COc1c(Cl)cc([N+](=O)[O-])cc1Cl
inactive: SR leukemia 82.3% | RPMI-8226 leukemia 101% | OVCAR-8 ovarian 99.3% | OVCAR-5 ovarian 95.7% | OVCAR-4 ovarian 108% | SK-OV-3 ovarian 92.3% | IGROV1 ovarian 93.6% | OVCAR-3 ovarian 113% | HS 578T breast 105% | NCI/ADR-RES ovarian 108% | T-47D breast 108% | BT-549 breast 90% | MDA-MB-435 melanoma 105% | SW-620 colon 110% | MCF7 breast 94.7% | HCT-116 colon 83.4% | HCC-2998 colon 101% | KM12 colon 98.1%

O=S(=O)(O)c1ccc(Cl)cc1
inactive: SR leukemia 92.5% | RPMI-8226 leukemia 102% | OVCAR-8 ovarian 101% | OVCAR-5 ovarian 103% | OVCAR-4 ovarian 114% | SK-OV-3 ovarian 92.6% | IGROV1 ovarian 103% | OVCAR-3 ovarian 103% | HS 578T breast 101% | NCI/ADR-RES ovarian 99% | T-47D breast 97.8% | MDA-MB-435 melanoma 109% | SW-620 colon 101% | MCF7 breast 91.4% | HCT-116 colon 98.4% | HCC-2998 colon 98.9% | KM12 colon 99.2%

COc1ccc2c(c1)C(=O)/C(=C/c1ncc([N+](=O)[O-])n1C)O2
active: SR leukemia 9.33% | OVCAR-8 ovarian -18.2% | OVCAR-5 ovarian 1.74% | OVCAR-4 ovarian -6.9% | SK-OV-3 ovarian -21.7% | IGROV1 ovarian -30.4% | OVCAR-3 ovarian -18% | HS 578T breast -9.93% | NCI/ADR-RES ovarian -0.383% | BT-549 breast -18.7% | MDA-MB-435 melanoma -63.2% | SW-620 colon -41% | MCF7 breast 5.2% | HCT-116 colon -10.7% | HCC-2998 colon -64.1% | KM12 colon -36.3%
inactive: RPMI-8226 leukemia 105% | T-47D breast 92%

N#Cc1cnn(C(=O)c2nn(-c3ccc(Cl)cc3)cc2O)c1N
active: SR leukemia -35.5% | RPMI-8226 leukemia -37% | SK-OV-3 ovarian 8.44% | OVCAR-3 ovarian -0.517% | NCI/ADR-RES ovarian 3.25% | T-47D breast 3.29% | HCT-116 colon 6.75%
inactive: OVCAR-8 ovarian 10.1% | OVCAR-5 ovarian 30.6% | OVCAR-4 ovarian 18.8% | IGROV1 ovarian 12.5% | HS 578T breast 75.9% | MDA-MB-435 melanoma 19.1% | SW-620 colon 38% | MCF7 breast 10.9% | HCC-2998 colon 11.9% | KM12 colon 19.1%

CCOC(=O)C(C)(c1ccccc1)c1ccccc1
inactive: SR leukemia 100% | RPMI-8226 leukemia 101% | OVCAR-8 ovarian 105% | OVCAR-5 ovarian 107% | OVCAR-4 ovarian 111% | SK-OV-3 ovarian 98.9% | IGROV1 ovarian 106% | OVCAR-3 ovarian 107% | HS 578T breast 111% | NCI/ADR-RES ovarian 106% | T-47D breast 99.1% | MDA-MB-435 melanoma 106% | SW-620 colon 105% | MCF7 breast 99.6% | HCT-116 colon 102% | HCC-2998 colon 109% | KM12 colon 96.4%

CC(CN(C)C)Oc1ccc(OC(C)CN(C)C)c2c1C(=O)c1ccccc1C2=O (stereo unspecified)
inactive: SR leukemia 20.7% | RPMI-8226 leukemia 41.4% | OVCAR-8 ovarian 30.1% | OVCAR-5 ovarian 63.6% | OVCAR-4 ovarian 72% | SK-OV-3 ovarian 45.1% | IGROV1 ovarian 37.3% | OVCAR-3 ovarian 55% | HS 578T breast 70% | NCI/ADR-RES ovarian 94.5% | T-47D breast 77.7% | MDA-MB-435 melanoma 46.1% | SW-620 colon 27.9% | MCF7 breast 16.1% | HCT-116 colon 14.2% | HCC-2998 colon 57.4% | KM12 colon 51.1%

O=C(CCC(C(=O)c1ccccc1)c1ccccc1)c1ccccc1 (stereo unspecified)
active: MDA-MB-435 melanoma 4.52%
inactive: SR leukemia 25.5% | RPMI-8226 leukemia 64.9% | OVCAR-8 ovarian 95.3% | OVCAR-5 ovarian 88% | OVCAR-4 ovarian 91.2% | SK-OV-3 ovarian 74.3% | IGROV1 ovarian 79.3% | OVCAR-3 ovarian 72.3% | HS 578T breast 80.1% | NCI/ADR-RES ovarian 38.3% | T-47D breast 66.6% | BT-549 breast 54.5% | SW-620 colon 41.9% | MCF7 breast 72% | HCT-116 colon 50.3% | HCC-2998 colon 76.6% | KM12 colon 34.5%

CCN(CC)CCNc1ccc(C)c2sc3cc(Cl)ccc3c(=O)c12
inactive: OVCAR-8 ovarian 45.9% | OVCAR-5 ovarian 64.3% | OVCAR-4 ovarian 52.1% | SK-OV-3 ovarian 64.2% | IGROV1 ovarian 20.4% | OVCAR-3 ovarian 59.1% | HS 578T breast 43.3% | NCI/ADR-RES ovarian 51.1% | T-47D breast 33.1% | MCF7 breast 19.8% | HCT-116 colon 11.4% | HCC-2998 colon 23.3% | KM12 colon 32.2%
active: SR leukemia -30.4% | RPMI-8226 leukemia -4.34% | MDA-MB-435 melanoma -44.8% | SW-620 colon 2.58%

O=C(Nc1cccc2c1CCCC2)c1cc2ccccc2cc1O
inactive: SR leukemia 18% | OVCAR-8 ovarian 55.9% | OVCAR-5 ovarian 103% | OVCAR-4 ovarian 56.8% | SK-OV-3 ovarian 37% | IGROV1 ovarian 32.1% | OVCAR-3 ovarian 28.2% | HS 578T breast 47.5% | NCI/ADR-RES ovarian 11.7% | T-47D breast 32.4% | BT-549 breast 27.4% | MDA-MB-435 melanoma 41.8% | SW-620 colon 51.4% | MCF7 breast 62.6% | HCC-2998 colon 59.1% | KM12 colon 49.9%
active: RPMI-8226 leukemia 8.51% | HCT-116 colon 6.56%

CCCc1nc(C(C)(C)O)c(C(=O)O)n1Cc1ccc(-c2ccccc2-c2nn[nH]n2)cc1
inactive: SR leukemia 85.9% | RPMI-8226 leukemia 104% | OVCAR-8 ovarian 91.7% | OVCAR-5 ovarian 104% | OVCAR-4 ovarian 100% | SK-OV-3 ovarian 106% | IGROV1 ovarian 114% | OVCAR-3 ovarian 117% | HS 578T breast 102% | NCI/ADR-RES ovarian 105% | T-47D breast 82.1% | BT-549 breast 103% | MDA-MB-435 melanoma 106% | SW-620 colon 98.6% | MCF7 breast 98.9% | HCT-116 colon 106% | HCC-2998 colon 110% | KM12 colon 120%
